Source: PubChem BioAssay (NCATS)
Inconclusive results are not listed. Entries that show only a call come without a potency. Activity calls are given as the source filed them. Calls come from the whole dose curve; as a rule, active = well fitted cell-killing curve with a large enough effect; inconclusive = small, poorly fitted or top-dose-only effect; inactive = no such curve, though single readings can be large or run the other way.

Experiment: qHTS of pediatric cancer cell lines to identify multiple opportunities for drug repurposing: Primary screen for Rh41 cells (AID 1347108); note: nearly all actives have a fitted effect of over 70% in size;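 for activity change, negative = cytotoxic: luminescence drop marks cytotoxic hits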
Conditions: Rh41 rhabdomyosarcoma viability, CellTiter-Glo luminescence, 48 h; series mostly up to 46 µM
Excerpt: Drug repurposing or repositioning has been offered as a strategy for drug development in oncology programs. This approach has special potential for childhood cancers and other rare or orphan diseases, where the expected return on new drug development has been a disincentive to pharmaceuticals. […] In this project we exploit the poly-pharmacology of drugs to discover new indications via phenotypic screening of a panel of 19 well-characterized cell lines derived from solid tumors seen in children and adolescents. The goal is to identify approved drugs with previously unrecognized anticancer properties that has the potential to reveal new mechanisms and biological processes involved in carcinogenesis or drug resistance. We employed a titration-based paradigm (quantitative high-throughput screening or qHTS), where all compounds were tested at multiple concentrations for their effect on cell viability. Concentration-response curves (CRCs) were derived directly from the primary screen, and both potency and efficacy values were used to identify compounds with robust bioactivity profiles. We screened the NIH Chemical Genomics Center (NCGC) Pharmaceutical Collection (NPC) and Mechanism Interrogation Plate (MIPE) small molecule collections of approved and investigational compounds against these cell lines; and measured metabolically active cells after 48 hours of compound treatment as a proxy for cell viability. […] Assay Submitter: Nathalia J. Martinez, National Center for Advancing Translational Sciences, National Institutes of Health, Rockville, MD, USA; email: natalia.martinez@nih.gov Shen, M et al. Quantitative high-throughput phenotypic screening of pediatric cancer cell lines identifies multiple opportunities for drug repurposing. Oncotarget 2017 Dec 19;9(4):4758-4772. PMID 29435139.
The cells were obtained from University of North Carolina (UNC), Pediatric Preclinical Testing Program (PPT), and Coriell Institute (CI). qHTS cell viability assay: Cells were assayed in growth media at a density of 500-1,000 cells/well. Five microliters of cells were dispensed into 1,536-well, white, solid-bottom, TC-treated plates (Greiner Bio One) using a multidrop dispenser and incubated at 37 degrees C, 5% CO2, under a humidified atmosphere for 5 hours. Twenty-three nanoliters of compounds and controls (neutral control DMSO or positive control bortezomib at final concentration of 2.3 µM) were subsequently transferred by Kalypsys pintool. For primary screens, the MIPE collection was tested at 11-point dilutions (final concentrations range from 0.78 nM to 46 µM) and the NPC collection at 8-point dilutions (final concentrations range from 0.59 nM to 46 µM). Compounds tested in follow-up screens were assayed at 11-point dilutions. Cells were incubated for 48 hours, followed by addition of 3 µL of CellTiter-Glo (Promega). After a 15 min incubation at room temperature, samples were analyzed for luminescence intensity using a ViewLux High-throughput CCD imager equipped with clear filters.
Potency is the fitted concentration of half-maximal effect.

With `CN[C@H]1[C@@H](O[C@@H]2[C@H](O[C@@H]3[C@@H](O)[C@@H](O)[C@@H](N=C(N)N)[C@@H](O)[C@@H]3N=C(N)N)O[C@H](C)[C@@]2(O)C=O)O[C@@H](CO)[C@@H](O)[C@H]1O` as the compound, how does the activity change, negative = cytotoxic read?
The activity change, negative = cytotoxic was 17.1% [at 9.22 µM] (inactive).

For `CC(NCCc1ccc(O)cc1)C(O)c1ccc(O)cc1` (stereo not given), which Potency is on record?
Its Potency is “inactive”.

For `CC[C@H](C)n1cc(C)c2c(C(=O)NCc3c(C)cc(C)[nH]c3=O)cc(-c3ccc(N4CCNCC4)nc3)cc21`, which Potency is on record?
Its Potency is 18.7 µM (active).

For `COc1cc2nccc(Oc3ccc(NC(=O)Nc4cc(C)on4)c(Cl)c3)c2cc1OC`, which Potency is on record?
The Potency was 14.8 µM (active).

With `O=C1NC(=O)C(=Cc2ccc(-c3ccc(F)cc3O)o2)S1` as the compound, how does the Potency read?
Its Potency is “inactive”.

Which Potency does the source give for `NC(=O)c1noc([C@H](CCCC2CCCCC2)CC(=O)NO)n1` here?
Its Potency is 14.8 µM (active).

For `COc1ccc(-c2oc3c(CC=C(C)C)c(O)cc(O)c3c(=O)c2O)cc1`, which Potency is on record?
The Potency was 18.7 µM (active).

Which Potency does the source give for `CC(C)(OCc1nn(Cc2ccccc2)c2ccccc12)C(=O)O` here?
Its Potency is “inactive”.

For `O=C(O)CCC=CCC[C@@H]1[C@H](N2CCCCC2)[C@@H](O)C[C@@H]1OCc1ccc(-c2ccccc2)cc1`, which Potency is on record?
Its Potency is 18.7 µM (active).

For `CN1N=C(N)c2cn([C@@H]3O[C@H](COP(=O)(O)O)[C@@H](O)[C@@H]3O)c3ncnc1c23`, which Potency is on record?
Its Potency is 2.35 µM (active).

With `Cn1c(=O)c(Oc2ccc(F)cc2F)cc2cnc(NC3CCOCC3)nc21` as the compound, how does the Potency read?
Its Potency is “inactive”.

Which Potency does the source give for `COc1ccc(C=CC(=O)Nc2ccccc2C(=O)O)cc1OC` here?
The Potency was “inactive”.

For `NC1(C(=O)N[C@@H](CCO)c2ccc(Cl)cc2)CCN(c2ncnc3[nH]ccc23)CC1`, which Potency is on record?
The Potency was 0.743 µM (active).

Which Potency does the source give for `Cc1cc(NC(=O)Nc2ccc(N(C)C)cc2)c2cc(F)cc(F)c2n1` here?
Its Potency is “inactive”.

With `C=CCc1cccc(C=NNC(=O)CN2CCN(Cc3ccccc3)CC2)c1O` as the compound, how does the Potency read?
The Potency was 18.7 µM (active).

For `COc1nccc(-c2c(-c3ccc(F)cc3)ncn2C2CCNCC2)n1`, which Potency is on record?
The Potency was “inactive”.

For `CCC(=O)N1CCN(c2ccc(-n3c(=O)ccc4cnc5ccc(-c6cnc7ccccc7c6)cc5c43)cc2C(F)(F)F)CC1`, which Potency is on record?
Its Potency is 0.0743 µM (active).

For `COc1c(C)c2c(c(O)c1CC=C(C)CCC(=O)O)C(=O)OC2`, which Potency is on record?
The Potency was “inactive”.

For `COc1ccnc(CS(=O)c2nc3ccc(OC(F)F)cc3[nH]2)c1OC` (stereo not given), which Potency is on record?
Its Potency is “inactive”.

Which Potency does the source give for `CCC(c1ccc(O)cc1)C(CC)c1ccc(O)cc1` (stereo not given) here?
The Potency was “inactive”.

With `O=C(O)Cc1cccc(OCCCN(Cc2cccc(C(F)(F)F)c2Cl)CC(c2ccccc2)c2ccccc2)c1` as the compound, how does the Potency read?
Its Potency is 23.5 µM (active).

With `O=C(O)c1nc(=O)[nH]c(=O)[nH]1` as the compound, how does the Potency read?
The Potency was “inactive”.

With `c1cc(OCCN2CCCCC2)cc(-c2n[nH]c3ccc(-c4ncn[nH]4)cc23)c1` as the compound, how does the Potency read?
The Potency was “inactive”.

For `CC(C)[C@H](O)C(=O)N[C@@H](C)C(=O)N[C@@H]1C(=O)N(C)CCc2ccccc21`, which Potency is on record?
Its Potency is “inactive”.

Which Potency does the source give for `Cc1nc(NC(=O)N2CCC[C@@H]2C(N)=O)sc1-c1csc(C(C)(C)C)n1` here?
The Potency was 11.8 µM (active).

Which Potency does the source give for `CCNC(=O)Nc1ccc(Oc2ncnc(N)c2C=NOC)cc1Cl` here?
Its Potency is “inactive”.

For `CC(C)Oc1cc(Nc2nc(N[C@@H](C)c3ccc(F)cn3)ncc2Cl)[nH]n1`, which Potency is on record?
Its Potency is 5.26 µM (active).

Which Potency does the source give for `C=C1[C@H](n2cnc3c(=O)[nH]c(N)nc32)C[C@H](O)[C@H]1CO` here?
The Potency was “inactive”.

For `C[C@@]1(C(=O)Nc2ccc(F)nc2)CCCN1c1nc(Nc2cc(C3CC3)[nH]n2)c2cccn2n1`, which Potency is on record?
The Potency was 0.0743 µM (active).

With `CN(C)c1nc(Cc2ccc(NC(=O)c3ccc(C(F)(F)F)cc3)cc2)nc(N(C)C)c1CC(=O)O` as the compound, how does the Potency read?
Its Potency is “inactive”.

With `CCC(=O)OCC(=O)[C@@]1(OC(=O)CC)[C@@H](C)C[C@@H]2[C@H]3CCC4=CC(=O)C=C[C@]4(C)[C@@]3(F)[C@@H](O)C[C@@]21C` as the compound, how does the Potency read?
The Potency was 0.148 µM (active).

Which Potency does the source give for `CCCCCCCCCCCCCC(=O)N[C@H](CO)[C@H](O)c1ccc([N+](=O)[O-])cc1` here?
Its Potency is “inactive”.

For `O=C1CCCC(=O)C1C(=O)c1ccc(C(F)(F)F)cc1[N+](=O)[O-]`, which Potency is on record?
Its Potency is “inactive”.

With `COc1ccc(-c2cc3nccn3c(Nc3ncccc3C(N)=O)n2)cc1OC` as the compound, how does the Potency read?
The Potency was 2.35 µM (active).

With `Cc1cccc(-c2[nH]c(C(C)(C)C)nc2-c2ccc3c(c2)OCO3)n1` as the compound, how does the Potency read?
Its Potency is 1.18 µM (active).

With `Cc1ccccc1C(C(=O)NC1CCCCC1)N(C(=O)CNc1ccc(C#N)cc1)c1cccc(F)c1` (stereo not given) as the compound, how does the Potency read?
The Potency was “inactive”.

For `CN(C)CCOc1ccc(-c2nc(-c3ccc4c(c3)CCC4=NO)c(-c3ccncc3)[nH]2)cc1`, which Potency is on record?
Its Potency is 23.5 µM (active).

Which Potency does the source give for `COc1cc2nc(-c3cc(F)ccc3O)nc(N[C@@H]3CNC[C@@H]3C(C)(C)O)c2cc1OC` here?
Its Potency is 23.5 µM (active).

Which Potency does the source give for `CC(C)=CCCC(C)=CCCC(C)=CCCC(C)=CCCC(C)=CCCC(C)=CCCC(C)=CCCC(C)=CCCC(C)=CCO` here?
Its Potency is “inactive”.

With `COc1c(C)cnc(Cn2cnc3c(Cl)nc(N)nc32)c1C` as the compound, how does the Potency read?
Its Potency is 1.18 µM (active).
